In the library only some 9.2% were active in any assay of this set; here they are far more common.
Rab9 prom act: activates the Rab9 promoter | Huh7 Rab9 promoter-luciferase reporter, luminescence, 24 h | Potency, µM (highest dose often 9.22 µM), for inactives: at the highest dose activation, negative = inhibition, most hits filed as activators | 2.8% of 320,000 active | AID 485297; also: % of control where 0% means no effect; nearly all actives have a fitted effect of over 60% in size
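Steps: seed 1500 Huh7 Rab9-luc cells per well, rest 2 h at 37 °C; add compound in DMSO; incubate 24 h; add luciferase reagent, 10 min ambient; read luminescence.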
ELG1 genotox: genotoxicity induction in ELG1-luciferase HEK293T cells. HEK293T ELG1-luciferase reporter, luminescence, 16 h. Potency, µM (titrated, usually from 46 µM), for inactives: at the top dose activity change, positive = activation, usual class: activators. 1.3% of 330,000 active; also: % of control where 0% means no effect; nearly all actives have a fitted effect of over 60% in size
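16 hr compound incubation (37 °C, 5% CO2) of HEK293T cells carrying luciferase-tagged ELG1; luciferase then measured by ONE-Glo luminescence after 30 min at RT.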
FLuc modulator: firefly luciferase modulation, counter-screen for miR-21 project | P08659 | purified FLuc, Km substrates, luminescence inhibition | Potency, µM (top dose mostly 57.5 µM), for the others: at the top dose activity change, negative = inhibition, hits mostly inhibitors | 6.9% of 360,000 active;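 also: plate controls were vehicle for no effect and reference inhibitor for full effect; nearly all actives have a fitted effect of over 55% in size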
Target sequence (P08659 whole entry, looked up): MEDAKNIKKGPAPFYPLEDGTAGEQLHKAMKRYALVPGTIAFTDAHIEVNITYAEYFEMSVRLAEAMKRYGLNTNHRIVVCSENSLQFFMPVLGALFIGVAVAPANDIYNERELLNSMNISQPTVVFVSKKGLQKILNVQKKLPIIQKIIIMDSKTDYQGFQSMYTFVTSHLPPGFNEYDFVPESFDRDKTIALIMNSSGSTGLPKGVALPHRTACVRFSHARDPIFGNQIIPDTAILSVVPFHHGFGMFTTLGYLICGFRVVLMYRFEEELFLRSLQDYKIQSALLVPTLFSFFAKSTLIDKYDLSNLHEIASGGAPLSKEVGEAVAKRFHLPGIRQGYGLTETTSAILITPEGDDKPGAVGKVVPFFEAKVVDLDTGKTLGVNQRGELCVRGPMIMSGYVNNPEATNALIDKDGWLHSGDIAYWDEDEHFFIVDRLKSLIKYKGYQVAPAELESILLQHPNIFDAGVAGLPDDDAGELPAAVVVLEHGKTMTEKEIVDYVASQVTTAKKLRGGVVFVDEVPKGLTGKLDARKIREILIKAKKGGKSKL
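Biochemical qHTS of compounds, final roughly 60 µM downward over six points, against 10 nM purified firefly luciferase using Km concentrations of substrates (10 uM D-luciferin, 10 uM ATP) in Tris acetate pH 7.5 buffer; luminescence output.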
SMN2 splice up: enhancers of SMN2 splice variant expression; HEK293 SMN2-luciferase splicing reporter, luminescence, 30-36 h; AID 1458; 2.8% of 210,000 active; Potency, µM (doses to about 46.1 µM), for the others: at the top dose activity change, positive = activation, hits mostly activators; also: % of control where 0% means no effect; nearly all actives have a fitted effect of over 55% in size
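HEK293 cells carry an SMN2 minigene-luciferase reporter in which exon 7 inclusion puts luciferase in frame. Cells were seeded at 2000 cells/well, attached for 10-12 hours, then exposed to compounds for 30-36 hours at 37C before ONE-Glo luminescence.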
NPC1 prom act: NPC1 promoter activation; Huh7 NPC1 promoter luciferase reporter, 24 h; Potency, µM (highest dose often 9.22 µM), for inactives: at the highest dose activation, actives largely listed as activators; 2.4% of 320,000 active; AID 485313; also: % of control where 0% means no effect; nearly all actives have a fitted effect of over 60% in size
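Quantitative HTS used a cell-based reporter: Huh7 cells stably bearing the NPC1 promoter upstream of luciferase were treated with compounds for 24 h, and promoter activation was read as luminescence.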
ELG1 DNA repair: inhibitors of ELG1-dependent DNA repair in HEK293T cells; HEK293T ELG1-luciferase reporter, luminescence, 16 h; DNA damage induced by 5-fluorouridine; Potency, µM (titrated, usually from 46.1 µM), for the others: at the highest dose activity change, negative = inhibition, hits mostly inhibitors; 2.3% of 330,000 active; also: % is scaled to controls: 0 for no effect and ±100 for the full control effect; nearly all actives have a fitted effect of over 55% in size
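DMSO vehicle served as the neutral condition. Each well held 2,000 cells given 5-fluorouridine plus compound; after 16 hr at 37 °C/5% CO2, ONE-Glo was added and luciferase measured 30 min later.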
Active calls of the source: *; ? = inconclusive; · = no result shown; [ ] = dose if it differs, or a comment. Calls follow the shape of the dose curve; as a rule, active = well fitted curve in the direction sought with a large enough effect; inconclusive = small, poorly fitted or top-dose-only effect, or another doubt; inactive = no such curve, though single readings can be large; an effect the other way counts as inactive or inconclusive. Potency is read from the fitted curve at half-maximal effect.

SMILES	Rab9 prom act	ELG1 genotox	FLuc modulator	SMN2 splice up	NPC1 prom act	ELG1 DNA repair
Cc1ccc(CSCc2ccc(C(=O)NCCc3ccc(Cl)cc3)o2)cc1	·	·	-11%	·	·	·
O=C(NCCc1ccccc1)c1noc2c1CCc1ccccc1-2	?	8%	-16%	16%	17%	?
COc1cccc(/C=C2\SC(N3CCC(C)CC3)=NC2=O)c1OC	4%	9%	17µM*	·	12%	19%
CCc1ccc(NC(=O)CCC(=O)Nc2nnc(C(F)(F)F)s2)cc1	0%	9%	27µM*	·	21%	15%
COC(=O)c1ccccc1NC(=O)Cn1c(=O)n(CCC(=O)NCc2ccccc2OC)c(=O)c2ccccc21	·	·	-7%	4%	·	·
COc1cccc2sc3ccc(C#CC4(O)CCCCC4)cc3c(=O)c12	2.8µM*	?	2.1µM*	·	1.6µM*	?
O=C(CSc1nc(NS(=O)(=O)c2ccccc2)cc(=O)[nH]1)Nc1ccc(Cl)cc1	-8%	-1%	-1%	·	-2%	0%
COc1cccc(CNC(=O)CN2C(=O)CSc3c2c(C)nn3-c2ccccc2)c1	·	·	3%	·	·	·
Cc1ccccc1C1CCCN(C(=O)c2cc(COc3c(F)cccc3F)on2)C1 (stereo not given)	-6%	-6%	0%	·	-3%	0%
O=C(Nc1ccc(Cl)c(S(=O)(=O)N2CCCC2)c1)c1nn(CCO)c(=O)c2ccccc12	-10%	-11%	?	·	-10%	?
O=C(N/N=C/C1CC=CCC1)c1ccccc1O (stereo not given)	-3%	10%	15µM*	-7%	1%	3%
COc1ccccc1N1CCN(C(=O)CNC(=O)c2ccc(Cl)cc2Cl)CC1	16%	-14%	24µM*	·	17%	?
CCOC(=O)c1c(C)[nH]c(C(=O)OCC(=O)c2ccccc2)c1C	0.45µM*	0.92µM*	0.85µM*	·	0.5µM*	?
O=C(N/N=C/c1cc(Br)cs1)c1ccccc1[N+](=O)[O-]	-16%	-5%	1%	-8%	-9%	?
O=C(CSc1nnc(NC(=O)c2cccc(F)c2)s1)NCC1CCCO1 (stereo not given)	23%	21%	6µM*	·	15%	?
O=C(Nc1ccc(Cl)cc1Cl)c1ccc2c(c1)OCCO2	0.32µM*	?	0.3µM*	·	0.4µM*	?
COc1ccc2cc3cc(C(=O)NC4CC4)sc3nc2c1	0.32µM*	?	0.67µM*	·	0.45µM*	?
O=C(NC(=S)Nc1ccc(Cl)cn1)C12CC3CC(CC(C3)C1)C2	?	7%	11µM*	17%	?	?
COc1ccc(-c2nnc3sc(-c4ccco4)nn23)cc1OC	13%	?	-2%	20%	0%	-10%
Cc1nc(NCc2cccnc2)c2c3c(sc2n1)CC(C)CC3 (stereo not given)	6%	1%	24µM*	-6%	11%	?
CSc1nc(-c2ccc(Cl)cc2)nn1S(=O)(=O)c1ccccc1	?	18%	13µM*	13µM*	?	?
COc1ccccc1C(=O)NCC(=O)NC(C)c1ccc(-n2ccnc2)cc1 (stereo not given)	4%	8%	0%	·	1%	-13%
O=C1CCN(Cc2ccccc2)C=C1c1ccc(Cl)cc1	·	4%	·	·	·	5%
Cc1cccc(NS(=O)(=O)c2ccc(C(=O)N3CCN(c4ccccc4O)CC3)cc2)c1C	-1%	-11%	2%	·	-1%	21µM*
COc1ccc(S(=O)(=O)Nc2ccc(Oc3ccsc3C(=O)O)cc2)cc1	-2%	-1%	0%	·	-7%	13%
SMILES	Rab9 prom act	ELG1 genotox	FLuc modulator	SMN2 splice up	NPC1 prom act	ELG1 DNA repair
CC(=O)c1ccc(NC(=O)Cn2c(=O)cc(C)c3c(C)nn(-c4cccc(F)c4)c32)cc1	·	·	-9%	·	·	·
CN(C)/C=C/C(=O)/C=C/c1ccc(Cl)cc1	?	?	13µM*	13µM*	?	?
Cc1cccc(N(CC(N)=O)C2SC(=O)N(Cc3cccc(C(=O)O)c3)C2=O)c1 (stereo not given)	·	·	-17%	6%	·	·
O=C(c1cc(-c2ccc(Cl)cc2Cl)on1)N1CCCCCC1	0.71µM*	4.6µM*	1.2µM*	·	0.71µM*	?
Cc1ccccc1NC(=O)c1ccc(-c2ccc(Cl)cc2Cl)o1	19%	7%	8.5µM*	0%	9%	-1%
CC(=O)c1ccc(NC(=O)c2ccc3snnc3c2)cc1	4µM*	15µM*	?	·	4.5µM*	?
O=C(O)/C=C\C(=O)N1Cc2cc3ccccc3nc2C1	·	·	·	-10%[9.22 µM]	·	·
Cc1ccnc(NC(=O)c2ccc([N+](=O)[O-])s2)c1	3.5µM*	?	13µM*	·	3.2µM*	?
O=C(Nc1ccc(S(=O)(=O)N2CCOCC2)cc1)c1cc(-c2cc(Cl)ccc2O)n[nH]1	-22%	-10%	6%	·	-26%	23µM*
CC1CCCN(Cc2csc(N)n2)C1 (stereo not given)	1%	-2%	-1%	1%	0%	6%
Cc1ccc(NC(=O)c2ccc(OC(F)F)cc2)cc1S(=O)(=O)N(C)C	0%	1%	9.5µM*	-55%	8%	?
CCOC(=O)c1c(C)[nH]c(C(=O)Nc2ccc3c(c2)OCO3)c1C	4µM*	?	4.8µM*	·	3.5µM*	?
CC(=O)N(\C=C/C=C/C=C1\Sc2ccccc2C1=O)c1ccccc1	7%	-5%	7.6µM*	-58%	-2%	?
COC(=O)c1ccc(C)c(NC(=O)CSc2nnc3ccccn23)c1	-2%	1%	3%	·	2%	17%
COc1ccc2c(n1)Sc1nc3ccccc3nc1N2	2.2µM*	8.2µM*	2.1µM*	·	?	?
COc1ccc(Cc2nnc(-c3ccccc3)o2)cc1	?	·	?	-13%	17%	?
COc1cccc(CN2CCN(Cc3cc(OC)c(OC)cc3[N+](=O)[O-])CC2)c1	-7%	1%	5%	-25%	1%	?
O=C(C1CCN(S(=O)(=O)c2cccc3cccnc23)CC1)N1CC=C(c2ccccc2)CC1	-5%	-13%	0%	-24%	-1%	23µM*
CC(Sc1ncccn1)C(=O)Nc1ccc2c(c1)OCCO2 (stereo not given)	17%	7%	-20%	·	2%	?
CCOc1ccc2nc(NC(=O)CSc3nc(SC)ns3)sc2c1	?	18%	24µM*	?	22%	?
Cc1cc(C)c2cc(CN(CCO)C(c3nnnn3Cc3ccc(F)cc3)C(C)C)c(=O)[nH]c2c1 (stereo not given)	-4%	-7%	5%[2.3 µM]	5%	1%	5.2µM*

Assay outcomes as filed in PubChem BioAssay.
